# DPM-DC inhibit: blocks S. pneumoniae diphosphomevalonate decarboxylase. 0.49% of 65,000 active. purified DPM-DC, PK/LDH coupled NADH fluorescence. calls only at 10 µM;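 active = the 320 compounds with the highest percent inhibition in the single-dose primary screen, excluding strongly autofluorescent ones, cut at about 32% in these data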;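 also: kinetic rate of NADH fluorescence loss reporting ADP formed by the decarboxylase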
# NADH coupling: inhibitors of enzymes used to reach an NAD/NADH endpoint; coupled PK/LDH NADH assays, four targets; IC50, µM (top dose mostly 10 µM), without a hit: at the highest dose inhibition; 0.02% of 65,000 active;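 active = single-dose screening hits from any of four coupled enzyme assays that gave an IC50 when retested across doses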;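 also: the DPM-DC format reads NADH fluorescence rather than 340 nm absorbance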
# Abs 340nm: compound absorbs light at 340 nm. compound absorbance at 340 nm, fold over control. fold change at 10 µM. 65,000 tested, under 10 active. AID 708;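 active = at 10 µM dose, initial 340 nm absorbance at least 2 fold that of control wells; inactive = change under 2 fold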;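 also: initial absorbance extrapolated from kinetic A340 decline of NADH oxidation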
# Autofluor 339: intrinsic fluorescence of library compounds, ex339/em460 – biochemical, MLSMR library, data from DPM-DC assay, artefact control, profiling panel; compound autofluorescence, ex339/em460 nm, NADH buffer; active compounds read high; 1 = no-compound wells, NADH background; fluorescence fold increase at 10 µM; 5.5% of 65,000 active; AID 709;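 active = at 10 µM, mean starting fluorescence two-fold or more over control wells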;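 also: signal is the first read of a kinetic run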
# Spn PMK inh: S. pneumoniae PMK inhibition; purified PMK, PK/LDH-coupled NADH absorbance 340 nm; inhibition, % at 10 µM; 0.49% of 65,000 active; AID 539;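 active = top-ranked compounds by inhibition in the single 10 µM screen, taking a fixed number of the strongest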;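 also: 0% = full reaction with DMSO carrier and 100% = background rate without enzyme reaction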
# Spn MK inh: blocks S. pneumoniae mevalonate kinase; inhibition, % at 10 µM; 0.48% of 65,000 active; purified MK, PK/LDH-coupled NADH absorbance 340 nm; AID 555;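 active = ranked among the strongest by inhibition in the single 10 µM screen, a fixed top-ranked set picked for dose follow-up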
# Starred values were filed as active, the others as inactive; i = inactive; . = no result given; + = active, no number. In the library only some 6.3% were active in any assay of this set; here they are far more common.
SMILES,DPM-DC inhibit,NADH coupling,Abs 340nm,Autofluor 339,Spn PMK inh,Spn MK inh
COc1cc(Cn2c(N)c(C#N)c3nc4ccccc4nc32)cc(OC)c1,.,3.0%,1.03,3.9*,0.0,6.0
COC(=O)[C@@H](NC(=O)N1CCN(c2cccc(C(F)(F)F)c2)CC1)C(C)C,i,15.0%,0.83,0.98,30.0*,14.0
CC(C)C(NS(=O)(=O)c1cccs1)C(=O)NCc1ccc2c(c1)OCO2 (stereo not given),i,3.0%,1.02,1.16,0.0,10.0
COc1cccc(/C=N/n2c(SC)nnc2-c2ccccc2)c1OC,.,1.0%,1.06,2.14*,0.0,1.0
OCCNc1ncnc2c1c(-c1ccccc1)c(-c1ccccc1)n2Cc1ccco1,+,6.0%,0.99,1.45,5.0,0.0
CCCCC(=O)Nc1ccc2oc(-c3ccncc3)nc2c1,.,4.0%,1.05,3.7*,0.0,7.0
NC(=O)CSc1nnc(-c2ccc(S(=O)(=O)N3CCOCC3)cc2)n1CC1CCCO1 (stereo not given),i,9.0%,0.96,1.08,14.0,12.0
COc1cc2c(cc1OC)-c1cc(NC3CCCCCCC3)nc(=O)n1CC2,i,11.0%,1.13,2.37*,12.0,3.0
Cc1sc2ncnc(Sc3nnnn3-c3ccccc3)c2c1C,i,12.0%,1.02,3.37*,8.0,8.0
CCCC(=O)Nc1ccc(-c2nc3cc(C)c(C)cc3o2)c(O)c1,.,9.0%,1.17,2.18*,7.0,10.0
CCOC(=O)c1cnc(-n2nc(C)cc2C)nc1NC,i,10.0%,1.03,1.91,11.0,4.0
O=c1c2ccccc2nc2n1CCCS2,i,0.0%,1.06,1.1,1.0,0.0
COc1ccccc1/C=C/CN1CC(C)OC(C)C1 (stereo not given),i,16.0%,1.08,1.1,0.0,48.0*
CCC(C)c1ccc2oc(-c3ccc(NC(=O)Cn4cnc5c(=O)n(C)c(=O)n(C)c54)cc3)nc2c1 (stereo not given),.,0.0%,1.01,3.69*,0.0,0.0
O=C(NCc1cccnc1)c1c(F)c(F)c(F)c(F)c1F,i,2.0%,1.05,1.08,3.0,2.0
Cc1ccnc(NS(=O)(=O)c2ccc(NS(=O)(=O)Cc3ccccc3)cc2)n1,i,3.0%,1.02,1.09,0.0,9.0
CCCCn1c(-c2ccccc2)nc2c(=O)n(C)c(=O)[nH]c21,.,5.0%,1.04,3.67*,7.0,2.0
O=C(NCc1cccnc1)c1cnn2ccccc12,i,3.0%,1.05,1.24,4.0,5.0
COc1ccc2[nH]c3c(NCCN(C(C)C)C(C)C)ncnc3c2c1,.,4.0%,1.1,3.73*,8.0,0.0
COc1ccc(-c2nc(CS(=O)CC(=O)NCc3ccc(Cl)cc3)c(C)o2)cc1 (stereo not given),i,2.0%,1.05,1.13,1.0,4.0
CCOC(=O)c1cnc(SCC(=O)Nc2nc(C)c(C)s2)nc1N,i,5.0%,1.04,1.15,7.0,8.0
CCCn1c(-c2cccs2)nc2ccccc21,.,5.0%,1.02,3.69*,0.0,10.0
Cc1c(Cc2ccccc2)c(=O)oc2c(CN(C)C)c(O)c(Cl)cc12,.,2.0%,1.24,3.77*,2.0,1.0
COc1ccc(-c2cc(C(F)(F)F)n3nc(C(=O)O)nc3n2)cc1,i,11.0%,1.13,2.85*,16.0,9.0
COc1ccc2[nH]c3c(c2c1)CCn1c-3nc2ccccc2c1=O,.,5.0%,1.15,2.24*,0.0,9.0
SMILES,DPM-DC inhibit,NADH coupling,Abs 340nm,Autofluor 339,Spn PMK inh,Spn MK inh
COCC(C)NC(=O)c1cc(-c2ccccc2OC)on1 (stereo not given),i,7.0%,1,1.18,14.0,7.0
c1ccc2nc(-c3nc4ccccc4o3)ccc2c1,.,11.0%,1.17,2.11*,5.0,17.0
CCCn1c2ccccc2c2nc3ccccc3nc21,i,0.0%,1.13,2.37*,0.0,0.0
CCC(C)n1c(-c2cccs2)nc2nc3ccccc3nc21 (stereo not given),.,2.0%,1.12,3.94*,2.0,2.0
COC(=O)c1ccc(C2CC(=O)NC3=C2C(=O)CCC3)cc1 (stereo not given),i,7.0%,0.99,1.11,14.0,6.0
O=c1n(Cc2ccccc2)c2cc(Cl)cnc2n1Cc1ccccc1,i,4.0%,1.02,2.81*,0.0,6.0
COc1cccc(-c2nnc(Nc3nc4c(F)cccc4s3)o2)c1,.,8.0%,1.32,4.87*,12.0,4.0

# High-throughput results as filed in PubChem BioAssay.
